Measurements reported in PubChem BioAssay (Tox21).
Several values for one entry are separate records, joined by “and”; a condition that tells them apart may be missing. Equal values may be shown once. Inconclusive results are not listed. Entries that show only a call come without a potency. Activity calls are given as the source filed them. Unless noted, the call rests on the fitted dose curve; in most records, active means well fitted curve in the direction sought with a large enough effect in the repeat runs; inconclusive means weak or mixed curves; inactive means no such curve, though single readings can be large; an effect the other way counts as inactive or inconclusive.

Legend:
[1] = qHTS assay to identify small molecule agonists of the peroxisome proliferator-activated receptor delta (PPARd) signaling pathway - cell viability counter screen (AID 743211); further: nearly all actives have a fitted effect of over 55% in size; further: potency means the concentration at half of the fitted maximal effect
In short: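 Multiplexed format: after the 2 h room-temperature LiveBLAzer B/G FRET step, CellTiter-Glo was added to the same wells. Luminescence after 30 min gave cell viability; compound exposure was 17 h at 37C.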

[2] = molecular target: Peroxisome proliferator-activated receptor delta (Homo sapiens) (UniProt Q03181); experiment: qHTS assay to identify small molecule agonists of the peroxisome proliferator-activated receptor delta (PPARd) signaling pathway (AID 743212; calls by dose curve; further: potency means the concentration at half of the fitted maximal effect)
In short: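 Tox21 library screened in GeneBLAzer PPARd UAS-bla HEK293H cells. After compound treatment at 37 C, a FRET-based beta-lactamase substrate was applied for 2 h and fluorescence recorded.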

[3] = qHTS assay to identify small molecule antagonists of the peroxisome proliferator-activated receptor delta (PPARd) signaling pathway - cell viability counter screen (AID 743213); further: nearly all actives have a fitted effect of over 50% in size; further: potency means the concentration at half of the fitted maximal effect
In short: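 Cytotoxicity counter screen: CellTiter-Glo luminescence read 30 min after addition, in the same wells as the reporter assay. There, PPARd UAS-bla HEK293H cells (3000/well) were treated 17 h at 37 C with compound and 300 nM L165041.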

[4] = molecular target: Peroxisome proliferator-activated receptor delta (Homo sapiens) (UniProt Q03181); experiment: qHTS assay to identify small molecule antagonists of the peroxisome proliferator-activated receptor delta (PPARd) signaling pathway (AID 743215; active means well fitted inhibition curve with a large enough effect in the signal ratio in the repeat runs, not every such curve was filed as active; the % refers to the signal ratio;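 further: cells stimulated with agonist L165041 at 300 nM final during compound exposure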; further: potency means the concentration at half of the fitted maximal effect)
In short: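 Fluorescence from cleaved LiveBLAzer B/G FRET substrate (2 h, room temperature) reports PPARd-driven beta-lactamase in HEK293H UAS-bla cells. Cells had been treated 17 h at 37 C with compound plus 300 nM final L165041.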

[5] = qHTS assay to identify small molecule agonists of the farnesoid-X-receptor (FXR) signaling pathway - cell viability counter screen (AID 743218); further: nearly all actives have a fitted effect of over 45% in size; further: potency means the concentration at half of the fitted maximal effect
In short: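 Readout: CellTiter-Glo luminescence, 30 min RT, multiplexed after the FXR-bla FRET reading. HEK 293T FXR-UAS-bla cells received compound 5 h post-plating and were incubated 16 h at 37 C.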

[6] = qHTS assay to identify small molecule antagonists of the farnesoid-X-receptor (FXR) signaling pathway - cell viability counter screen (AID 743221; active means well fitted cell-killing curve with a large enough effect in the repeat runs, not every such curve was filed as active; further: nearly all actives have a fitted effect of over 50% in size; further: potency means the concentration at half of the fitted maximal effect)
In short: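 CellTiter-Glo, 30 min RT, luminescence; same wells as the LiveBLAzer FRET read. Cells: FXR-UAS-bla HEK 293T. Treatment: compound with chenodeoxycholic acid 50 uM final, 16 h at 37 C.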

[7] = molecular target: Bile acid receptor (Homo sapiens) (UniProt Q96RI1); experiment: qHTS assay to identify small molecule antagonists of the farnesoid-X-receptor (FXR) signaling pathway (AID 743217; active means well fitted inhibition curve with a large enough effect in the signal ratio in the repeat runs, not every such curve was filed as active; the % refers to the signal ratio)
In short: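 FRET fluorescence after 2 h room-temperature LiveBLAzer loading gives the readout. Prior step: FXR-bla HEK 293T cells, seeded and incubated 5 h, received test compounds plus 50 uM final CDCA for 16 h at 37 °C.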

[8] = molecular target: Bile acid receptor (Homo sapiens) (UniProt Q96RI1); experiment: qHTS assay to identify small molecule agonists of the farnesoid-X-receptor (FXR) signaling pathway (AID 743220; active means well fitted activation curve with a large enough effect in the signal ratio in the repeat runs, not every such curve was filed as active; the % refers to the signal ratio)
In short: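 FXR-UAS-bla HEK 293T cells carrying a UAS-driven beta-lactamase reporter were plated for 5 h at 37C/5% CO2, then exposed to DMSO-dissolved Tox21 10K compounds for 16 h at 37C. A LiveBLAzer B/G FRET substrate was loaded for 2 h at room temperature before fluorescence reading.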

[9] = molecular target: Vitamin D3 receptor (Homo sapiens) (UniProt P11473); experiment: qHTS assay to identify small molecule agonists of the vitamin D receptor (VDR) signaling pathway (AID 743222; calls by dose curve; further: potency means the concentration at half of the fitted maximal effect)
In short: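 Following 4 h attachment at 37C, VDR-bla cells (2,000 per well) received DMSO-dissolved compounds or controls. After 16 h incubation, LiveBLAzer B/G FRET substrate was added and fluorescence read 2 h later at room temperature.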

[10] = molecular target: Vitamin D3 receptor (Homo sapiens) (UniProt P11473); experiment: qHTS assay to identify small molecule antagonists of the vitamin D receptor (VDR) signaling pathway (AID 743223; active means well fitted inhibition curve with a large enough effect in the signal ratio in the repeat runs, not every such curve was filed as active; the % refers to the signal ratio; further: potency means the concentration at half of the fitted maximal effect)
In short: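 After VDR-bla cells are plated and left 4 h at 37C, DMSO-dissolved compounds and 3 nM (final) calcitriol agonist are added. Incubation continues 16 h at 37C; FRET beta-lactamase substrate then develops 2 h at room temperature.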

Bile acid receptor (Homo sapiens), sequence (Q96RI1 whole entry, looked up): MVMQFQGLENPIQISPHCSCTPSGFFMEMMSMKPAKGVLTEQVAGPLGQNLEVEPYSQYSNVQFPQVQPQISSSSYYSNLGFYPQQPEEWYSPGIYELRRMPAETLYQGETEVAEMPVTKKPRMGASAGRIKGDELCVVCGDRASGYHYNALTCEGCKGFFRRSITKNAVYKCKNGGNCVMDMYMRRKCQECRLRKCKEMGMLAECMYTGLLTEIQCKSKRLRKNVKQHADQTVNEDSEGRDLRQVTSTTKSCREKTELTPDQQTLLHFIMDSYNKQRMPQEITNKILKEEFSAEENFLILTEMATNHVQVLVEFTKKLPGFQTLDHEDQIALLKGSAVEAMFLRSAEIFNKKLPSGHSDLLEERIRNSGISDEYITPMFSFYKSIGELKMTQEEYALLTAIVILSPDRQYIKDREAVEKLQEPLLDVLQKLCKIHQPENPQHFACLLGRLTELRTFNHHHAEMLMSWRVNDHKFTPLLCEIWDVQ
Peroxisome proliferator-activated receptor delta (Homo sapiens), sequence (Q03181 whole entry, looked up): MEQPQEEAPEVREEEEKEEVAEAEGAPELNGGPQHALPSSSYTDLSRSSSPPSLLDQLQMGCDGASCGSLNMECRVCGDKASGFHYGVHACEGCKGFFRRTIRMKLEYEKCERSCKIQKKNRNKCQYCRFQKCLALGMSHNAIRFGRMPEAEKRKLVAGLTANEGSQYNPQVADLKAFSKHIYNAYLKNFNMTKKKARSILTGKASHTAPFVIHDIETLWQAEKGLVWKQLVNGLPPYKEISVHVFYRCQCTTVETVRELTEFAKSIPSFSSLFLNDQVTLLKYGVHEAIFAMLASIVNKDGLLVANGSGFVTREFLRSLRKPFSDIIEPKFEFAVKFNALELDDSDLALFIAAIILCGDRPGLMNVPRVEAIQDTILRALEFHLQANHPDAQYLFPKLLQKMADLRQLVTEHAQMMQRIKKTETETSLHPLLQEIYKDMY
Vitamin D3 receptor (Homo sapiens), sequence (P11473 whole entry, looked up): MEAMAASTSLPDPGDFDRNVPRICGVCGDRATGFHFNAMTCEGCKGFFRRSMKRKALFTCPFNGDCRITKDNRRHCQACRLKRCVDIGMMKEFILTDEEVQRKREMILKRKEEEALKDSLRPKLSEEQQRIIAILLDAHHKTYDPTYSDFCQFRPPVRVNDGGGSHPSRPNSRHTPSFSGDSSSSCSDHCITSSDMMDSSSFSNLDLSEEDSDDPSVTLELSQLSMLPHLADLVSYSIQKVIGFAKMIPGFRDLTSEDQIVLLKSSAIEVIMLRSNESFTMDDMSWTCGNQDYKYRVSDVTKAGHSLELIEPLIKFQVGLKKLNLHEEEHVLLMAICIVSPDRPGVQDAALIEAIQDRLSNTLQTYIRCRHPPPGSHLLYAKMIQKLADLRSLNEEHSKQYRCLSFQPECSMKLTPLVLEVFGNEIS

SMILES: Nc1ccc([N+](=O)[O-])cc1O
- Potency [1]: inactive

SMILES: CCCc1cc(=O)[nH]c(=S)[nH]1
- Potency [1]: inactive
- Potency [2]: inactive
- Potency [3]: inactive
- Potency [4]: inactive
- Potency [5]: inactive
- Potency [6]: inactive

SMILES: CC1(C)O[C@@H]2C[C@H]3[C@@H]4CCC5=CC(=O)C=C[C@]5(C)[C@@]4(F)[C@@H](O)C[C@]3(C)[C@]2(C(=O)CO)O1
- Potency [1]: inactive
- Potency [2]: inactive
- Potency [3]: inactive
- Potency [4]: inactive
- Potency [7]: inactive
- Potency [5]: inactive
- outcome [8]: inactive
- Potency [6]: inactive
- Potency [9]: inactive
- Potency [10]: inactive

SMILES: Nc1c2c(nc3ccccc13)CCCC2
- Potency [1]: inactive
- Potency [3]: inactive
- Potency [5]: inactive
- Potency [6]: inactive

SMILES: COc1ccc2cc(S(=O)(=O)N[C@H](CC(=O)N[C@H](Cc3ccc(CN4[C@H](C)CCC[C@@H]4C)cc3)C(=O)N(C)C(C)C)c3ccc4c(c3)OCO4)ccc2c1
- Potency [1]: 14.7 µM (active)
- Potency [3]: 29.2 µM (active)
- Potency [5]: 26.1 µM (active)
- outcome [8]: inactive
- Potency [6]: 52 µM (active)
- Potency [9]: inactive

SMILES: NC1CCCCC1
- Potency [1]: inactive
- Potency [2]: inactive
- Potency [3]: inactive
- Potency [4]: inactive
- Potency [5]: inactive
- Potency [6]: inactive
- Potency [9]: inactive
- Potency [10]: inactive

SMILES: CCCC[P+](CCCC)(CCCC)CCCC
- Potency [1]: inactive
- Potency [3]: inactive
- Potency [7]: inactive
- Potency [5]: inactive
- outcome [8]: inactive
- Potency [6]: inactive
- Potency [9]: inactive
- Potency [10]: inactive

SMILES: O=C1c2c(O)cccc2Cc2cccc(O)c21
- Potency [1]: inactive
- Potency [2]: inactive
- Potency [3]: inactive
- Potency [7]: inactive
- Potency [5]: inactive
- outcome [8]: inactive
- Potency [6]: inactive

SMILES: C=CCc1ccc(O)c(OC)c1
- Potency [1]: inactive
- Potency [2]: inactive
- Potency [3]: inactive
- Potency [5]: inactive
- Potency [6]: inactive

SMILES: CN1[C@@H]2CC(OC(=O)[C@H](CO)c3ccccc3)C[C@H]1[C@@H]1O[C@@H]12 (some centres not stated)
- Potency [1]: inactive
- Potency [2]: inactive
- Potency [3]: inactive
- Potency [4]: inactive
- Potency [5]: inactive
- Potency [6]: inactive
- Potency [9]: inactive
- Potency [10]: inactive

SMILES: NS(=O)(=O)c1cc2c(cc1Cl)NCNS2(=O)=O
- Potency [1]: inactive
- Potency [3]: inactive
- Potency [7]: inactive
- Potency [5]: inactive
- outcome [8]: inactive
- Potency [6]: inactive
- Potency [9]: inactive
- Potency [10]: inactive

SMILES: CN[C@H]1CC[C@@H](c2ccc(Cl)c(Cl)c2)c2ccccc21
- Potency [1]: 21.1 µM (active)
- Potency [3]: 23.7 µM (active)
- Potency [5]: 23.7 µM (active)
- Potency [6]: 26.6 µM (active)

SMILES: CCCCCCCCCCCC[N+](C)(C)Cc1ccccc1
- Potency [1]: 27 µM (active) and 18.9 µM (active) and 23.7 µM (active)
- Potency [3]: 19.1 µM (active) and 18.9 µM (active) and 15 µM (active)
- Potency [4]: 26.6 µM (active)
- Potency [5]: 17 µM (active) and 21.2 µM (active)
- Potency [6]: 53.9 µM (active) and 59.7 µM (active) and 29.8 µM (active)
- Potency [9]: inactive
- Potency [10]: 42.8 µM (active) and 53.2 µM (active)

SMILES: CCOc1ccc(NC(C)=O)cc1
- Potency [1]: inactive
- Potency [3]: inactive
- Potency [7]: inactive
- Potency [5]: inactive
- outcome [8]: inactive
- Potency [6]: inactive
- Potency [9]: inactive
- Potency [10]: inactive

SMILES: O=C1NS(=O)(=O)c2ccccc21
- Potency [1]: inactive
- Potency [3]: inactive
- Potency [5]: inactive
- Potency [6]: inactive

SMILES: CN(C)C(=S)SC(=S)N(C)C
- Potency [1]: 710 nM (active) and 389 nM (active) and 1.33 µM (active)
- Potency [3]: 3.99 µM (active) and 549 nM (active) and 944 nM (active)
- Potency [4]: 0.596 µM (active)
- Potency [5]: 502 nM (active) and 2.45 µM (active) and 1.68 µM (active)
- Potency [6]: 564 nM (active) and 1.68 µM (active)
- Potency [10]: 27.5 µM (active)

SMILES: NS(=O)(=O)O
- Potency [1]: inactive
- Potency [2]: inactive
- Potency [3]: inactive
- Potency [4]: inactive
- Potency [5]: inactive
- Potency [6]: inactive
- Potency [9]: inactive
- Potency [10]: inactive

SMILES: Cc1ccc(S(=O)(=O)O)cc1
- Potency [1]: inactive
- Potency [3]: inactive
- Potency [5]: inactive
- Potency [6]: inactive

SMILES: Cc1cccc(C)c1
- Potency [1]: inactive
- Potency [2]: inactive
- Potency [3]: inactive
- Potency [4]: inactive
- Potency [5]: inactive
- Potency [6]: inactive
- Potency [9]: inactive
- Potency [10]: inactive

SMILES: CCCCCCCCCCCCCCCC[N+](C)(C)Cc1ccccc1
- Potency [1]: 31.9 µM (active) and 8.86 µM (active) and 18.8 µM (active)
- Potency [3]: 22.6 µM (active) and 9.94 µM (active) and 13.3 µM (active)
- Potency [4]: inactive
- Potency [5]: 25.3 µM (active) and 22.3 µM (active) and 13.3 µM (active)
- outcome [8]: inactive
- Potency [6]: 63.6 µM (active) and 25 µM (active) and 16.8 µM (active)
- Potency [9]: inactive
- Potency [10]: 63.6 µM (active) and 49.8 µM (active)

SMILES: Oc1ccccc1
- Potency [1]: inactive
- Potency [3]: inactive
- Potency [7]: inactive
- Potency [5]: inactive
- outcome [8]: inactive
- Potency [6]: inactive

SMILES: CCN(CC)C(=O)c1cccc(C)c1
- Potency [1]: inactive
- Potency [2]: inactive
- Potency [3]: inactive
- Potency [7]: inactive
- Potency [5]: inactive
- outcome [8]: inactive
- Potency [6]: inactive
- Potency [9]: inactive
- Potency [10]: inactive

SMILES: CC1(C)S[C@@H]2[C@H](NC(=O)[C@H](N)c3ccccc3)C(=O)N2[C@H]1C(=O)O
- Potency [1]: inactive
- Potency [3]: inactive
- Potency [5]: inactive
- Potency [6]: inactive

SMILES: COc1cccc(O)c1O
- Potency [1]: inactive
- Potency [2]: inactive
- Potency [3]: inactive
- Potency [4]: inactive
- Potency [5]: inactive
- Potency [6]: inactive
- Potency [10]: inactive

SMILES: CC(=O)C(=O)O
- Potency [1]: inactive
- Potency [2]: inactive
- Potency [3]: inactive
- Potency [4]: inactive
- Potency [5]: inactive
- Potency [6]: inactive
- Potency [9]: inactive
- Potency [10]: inactive

SMILES: O=C1OC2(c3ccccc31)c1cc(Br)c(O)c(Br)c1Oc1c2cc(Br)c(O)c1Br
- Potency [1]: inactive
- Potency [3]: inactive
- Potency [5]: inactive
- Potency [6]: inactive

SMILES: C=C(C)C(=O)OCC(C)O (configuration not stated)
- Potency [1]: inactive
- Potency [2]: inactive
- Potency [3]: inactive
- Potency [4]: inactive
- Potency [5]: inactive
- Potency [6]: inactive
- Potency [9]: inactive
- Potency [10]: inactive

SMILES: CCCCC1(COC(=O)CCC(=O)O)C(=O)N(c2ccccc2)N(c2ccccc2)C1=O
- Potency [1]: inactive
- Potency [2]: inactive
- Potency [3]: inactive
- Potency [4]: inactive
- Potency [5]: inactive
- Potency [6]: inactive
- Potency [9]: inactive
- Potency [10]: inactive

SMILES: COc1ccc(CN(CCN(C)C)c2ccccn2)cc1
- Potency [1]: inactive
- Potency [2]: inactive
- Potency [3]: inactive
- Potency [5]: inactive
- Potency [6]: inactive

SMILES: Cc1cc(=O)oc2cc(O)ccc12
- Potency [1]: inactive
- Potency [2]: 43.6 µM (active) and 26.6 µM (active)
- Potency [3]: inactive
- Potency [5]: inactive
- Potency [6]: inactive
- Potency [9]: 21.1 µM (active)

SMILES: CCN(Cc1c(F)cccc1Cl)c1c([N+](=O)[O-])cc(C(F)(F)F)cc1[N+](=O)[O-]
- Potency [1]: 17.4 µM (active)
- Potency [2]: inactive
- Potency [3]: 17.4 µM (active)
- Potency [5]: 19.5 µM (active)
- outcome [8]: inactive
- Potency [6]: 21.9 µM (active)
- Potency [10]: inactive

SMILES: CC(C)C(=O)Nc1ccc([N+](=O)[O-])c(C(F)(F)F)c1
- Potency [1]: inactive
- Potency [3]: inactive
- Potency [7]: inactive
- Potency [5]: inactive
- outcome [8]: inactive
- Potency [6]: inactive

SMILES: O=C(Nc1ncc([N+](=O)[O-])s1)c1cccs1
- Potency [2]: inactive
- Potency [4]: inactive
- Potency [7]: inactive

SMILES: CCc1nc(N)nc(N)c1-c1ccc(Cl)cc1
- Potency [2]: inactive
- Potency [4]: inactive
- Potency [7]: inactive
